In the library only some 17% were active in any assay of this set; here they are far more common.
TDP1 cell noCPT – qHTS for Inhibitors of human tyrosyl-DNA phosphodiesterase 1 (TDP1): qHTS in cells in absence of CPT; DT40 Tdp1-/- hTDP1 cells, no CPT, ATP luminescence, 48 h; Potency, µM (top dose mostly 46.2 µM), actives largely listed as inhibitors; hit rate 15% among 420,000; note: nearly all actives have a fitted effect of over 55% in size
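Seeded 400 DT40-hTDP1 cells/well (vehicle DMSO, no 20 nM CPT); pinned compounds; ≥48 hr at 37 °C; CellTiter-Glo luminescence as viability measure.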
ATXN viability – cell viability loss in ATXN counter-screen | hit rate 0.49% among 400,000 | S2 cells (HEK-293 line with an ATXN2-luciferase reporter) viability, CellTiter-Fluor protease fluorescence, 24 h | Potency, µM (series often up to 56.7 µM), usual class: cytotoxic; note: nearly all actives have a fitted effect of over 40% in size
HepG2 tox – kills HepG2 cells in TGF-b inhibitor counter-screen; HepG2 CAGA-GFP viability, ATP luminescence, 18 h; Potency, µM (top dose mostly 46.1 µM), most hits filed as cytotoxic; hit rate 0.76% among 410,000
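CellTiter-Glo luminescence gave cytotoxicity after 18 hours at 37 degrees C. The cells were HepG2 CAGA-GFP in 1% FBS DMEM, stimulated with 500 pg/mL TGF-beta after compound addition. %Activity was normalised to no-cell wells (complete cell-killing) and DMSO (no toxicity), and curves were fitted and classified.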
ATXN2 expr inh – ATXN2 expression inhibition; HEK-293 ATXN2-luciferase reporter, luminescence, 24 h; AID 1745845; hit rate 0.72% among 360,000; Potency, µM (series often up to 57 µM), most hits filed as inhibitors; note: nearly all actives have a fitted effect of over 55% in size
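qHTS (up to 57 uM final) was run with 24 h compound exposure of reporter cells at 37 °C. Each well was multiplexed: SteadyGlo luminescence measured ATXN2-luciferase expression after a fluorogenic Gly-Phe-AFC viability readout (25 uM final).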
TGFb SMAD3 inh – blocks TGF-b signaling; HepG2 CAGA-GFP TGF-b/SMAD3 reporter, GFP fluorescence, 18 h; TGF-beta stimulated, 500 pg/mL final; hit rate 1.2% among 410,000; Potency, µM (series often up to 46.1 µM), usual class: inhibitors; note: nearly all actives have a fitted effect of over 65% in size
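TGF-beta reporter screen: HEPG2 CAGA-GFP, 1% FBS, 500 pg/mL TGF-beta final, 18 h; per-cell GFP summed per well; curves fitted and categorized by class.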
DT40 TDP1 CPT – growth inhibition of DT40 Tdp1-/-;hTDP1 cells with camptothecin (screen for TDP1 inhibitors); chicken DT40 Tdp1-/-;hTDP1 cells + 20 nM CPT, ATP luminescence, 48 h; Potency, µM (titrated, usually from 46.2 µM), actives largely listed as inhibitors; hit rate 12% among 420,000; AID 686979; note: nearly all actives have a fitted effect of over 55% in size
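Cell growth measured by CellTiter-Glo luminescence after a minimum 48 h, 37 C compound exposure with 20 nM CPT in Tdp1-knockout DT40 cells stably expressing hTDP1, seeded 400/well; qHTS titration format.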
Each line names hits and unclear results; the compound was inactive in the other large screens. Calls come from the whole dose curve; as a rule, active = well fitted curve in the direction sought with a large enough effect; inconclusive = small, poorly fitted or top-dose-only effect, or another doubt; inactive = no such curve, though single readings can be large; an effect the other way counts as inactive or inconclusive.

COc1ccc(C)cc1S(=O)(=O)Nc1ccc(-n2c(C)nc3ccccc3c2=O)cc1	TDP1 cell noCPT inconclusive, DT40 TDP1 CPT inconclusive
Cc1cc(C)c(C(=O)c2ccccc2C(=O)O)c(C)c1	TDP1 cell noCPT inconclusive
O=C(C[C@@H]1C[C@H]2c3cc(NC(=O)Nc4ccccc4F)ccc3O[C@H]2[C@H](CO)O1)NCC(F)(F)F	none
CCOc1ccc(NS(=O)(=O)c2ccc(C(=O)N3CCCC(C)C3)cc2)cc1 (centres undefined)	TDP1 cell noCPT 16µM, ATXN viability inconclusive, ATXN2 expr inh inconclusive, DT40 TDP1 CPT 16µM
CN(Cc1ccccc1)c1nc2c(c(=O)n(C)c(=O)n2C)n1CCCc1ccccc1	TDP1 cell noCPT 16.4µM, DT40 TDP1 CPT 23.1µM
C=CCn1c(=O)c2ccccc2n2c(SCC(=O)Nc3sc(C(=O)N(CC)CC)c(C)c3C(=O)OCC)nnc12	TDP1 cell noCPT 15µM, TGFb SMAD3 inh inconclusive, DT40 TDP1 CPT 23µM
COc1ccc(-n2c(=O)c(-c3cccs3)nc3cnc(Oc4ccccc4)nc32)cc1	none (no result: ATXN viability, HepG2 tox, ATXN2 expr inh, TGFb SMAD3 inh)
CCOc1ccc(C(=O)NCCN2CCCCC2)c(OCC)c1	none
COC(=O)C1NC(=O)N2C(C(=O)OC)C(C)(C)S[C@H]12 (some centres undefined)	none
COc1ccc(CN2C(=O)c3ccccc3C2c2nnnn2-c2ccc3c(c2)OCCO3)cc1OC (centres undefined)	TDP1 cell noCPT 20.6µM, DT40 TDP1 CPT 14.6µM (no result: HepG2 tox, TGFb SMAD3 inh)
CS(=O)(=O)N1CCN(c2ccc(C(=O)NC34CC5CC(CC(C5)C3)C4)cc2[N+](=O)[O-])CC1	TDP1 cell noCPT 9.2µM, DT40 TDP1 CPT 15µM
Cc1ccc(CSCCNC(=O)c2ccc(N(C)S(=O)(=O)c3ccccc3)cc2)cc1	TDP1 cell noCPT 15µM, DT40 TDP1 CPT inconclusive
CCOc1ccc(C(NC(C)=O)c2cc(Cl)c3cccnc3c2O)cc1 (centres undefined)	TDP1 cell noCPT 4µM, TGFb SMAD3 inh 3.2µM, DT40 TDP1 CPT 3.2µM (no result: ATXN viability, ATXN2 expr inh)
CCOC(=O)c1c(NC(=O)C(C)Sc2cn(CCNC(=O)c3ccccc3OC)c3ccccc23)sc2c1CCC2 (centres undefined)	TDP1 cell noCPT 5.2µM, TGFb SMAD3 inh inconclusive, DT40 TDP1 CPT 18µM
Cc1cc(O)cc(O)c1-c1onc(C(F)(F)F)c1-c1cscn1	TDP1 cell noCPT 10µM, TGFb SMAD3 inh inconclusive, DT40 TDP1 CPT 18µM
O=C(NCCSCc1ccccc1)c1cc(S(=O)(=O)N2CCOCC2)ccc1F	TDP1 cell noCPT inconclusive, TGFb SMAD3 inh inconclusive, DT40 TDP1 CPT 12µM
CC1CCN(C(=S)c2ccc([N+](=O)[O-])cc2)CC1	TDP1 cell noCPT inconclusive, DT40 TDP1 CPT inconclusive
CN(C(=O)c1ccc(-c2ccccc2)cc1)C1CCCCC1	TDP1 cell noCPT inconclusive, ATXN viability inconclusive, DT40 TDP1 CPT inconclusive
CCCNC(=O)C1(C)CCCN(Cc2ccc(-c3ccccc3)o2)C1 (centres undefined)	TDP1 cell noCPT 20.6µM, DT40 TDP1 CPT 23.1µM
CSc1ncccc1C(=O)OCc1nc2ccsc2c(=O)[nH]1	none
O=C1NCCCC1C(=O)N1CCN(C(c2ccccc2)c2ccccc2)CC1 (centres undefined)	none
Cc1nc2ccc(C(=O)NCCc3c[nH]c4ccccc34)cn2c1N(C)C(=O)CCc1ccccc1	TDP1 cell noCPT 23µM, DT40 TDP1 CPT 23µM
COc1ccc(N2C(=O)CC(Sc3nc4c(cc3C#N)CCC4)C2=O)cc1 (centres undefined)	none
CC(C)(C)c1ccc(CC(=O)N2CCC2(C)C(=O)NCc2ccc(Cl)cc2)cc1 (centres undefined)	TDP1 cell noCPT 21µM, TGFb SMAD3 inh inconclusive, DT40 TDP1 CPT inconclusive
COC(=O)N1C(=O)[C@](c2ccccc2)(C(C)C)N1C(=O)OC	TDP1 cell noCPT inconclusive, ATXN viability inconclusive, DT40 TDP1 CPT inconclusive
Cc1ccccc1C=Nc1ccccc1C(N)=O	TDP1 cell noCPT 4.6µM, TGFb SMAD3 inh inconclusive, DT40 TDP1 CPT 5.2µM
CC(=O)Nc1cccc(-c2cc3c(c4c2ccn4C)C2CCC3O2)c1 (centres undefined)	TDP1 cell noCPT inconclusive, TGFb SMAD3 inh inconclusive, DT40 TDP1 CPT inconclusive
COC(=O)C1NN=C(C(=O)c2ccc(Cl)cc2)C1c1ccc(OC)cc1 (centres undefined)	TDP1 cell noCPT inconclusive
CCN1C(=O)c2cccc3cccc1c23	TDP1 cell noCPT inconclusive, TGFb SMAD3 inh inconclusive, DT40 TDP1 CPT 29µM
COC(=O)c1ccc([C@H]2Nc3ccc(S(=O)(=O)Nc4cccc(C)c4)cc3[C@H]3C=CC[C@H]32)cc1	TDP1 cell noCPT 1.2µM, ATXN viability inconclusive, TGFb SMAD3 inh 6.3µM, DT40 TDP1 CPT 1.8µM
CC(C)CNC(=O)CN1C(=O)NC2(CCc3ccccc32)C1=O (centres undefined)	none
Cc1ccc(S(=O)(=O)Oc2ccc(C3C4=C(CCCC4=O)OC4=C3C(=O)CCC4)cc2)cc1	TDP1 cell noCPT 16.4µM, DT40 TDP1 CPT 23.1µM
CCOc1ccccc1NS(=O)(=O)c1ccc2[nH]c(=O)ccc2c1	none
COc1ccc(S(=O)(=O)N2CCCCC2)cc1C(=O)N1CCCCCC1	none
CCN1C(=O)C(CC(=O)Nc2ccc(OC)cc2)N(CCc2ccc(F)cc2)C1=S (centres undefined)	TDP1 cell noCPT 16.4µM, ATXN2 expr inh inconclusive, TGFb SMAD3 inh inconclusive, DT40 TDP1 CPT 20.6µM
C[C@H](NC(=O)OC(C)(C)C)[C@@H](O)c1ccco1	none (no result: ATXN viability, ATXN2 expr inh)
CCCCN(C=O)c1c(CC)nc2ccc(C(=O)NCCc3ccccn3)cn12	none
CC1(C(=O)Nc2cccc(OC(F)(F)F)c2)Cc2c(-c3ccc(C(N)=O)cc3)ccnc2O1 (centres undefined)	TDP1 cell noCPT 16µM, ATXN2 expr inh inconclusive, TGFb SMAD3 inh inconclusive, DT40 TDP1 CPT inconclusive
O=C(O)Cn1cnnn1	none (no result: TDP1 cell noCPT, HepG2 tox, TGFb SMAD3 inh, DT40 TDP1 CPT)
COc1ccc(-c2nn3c(C4CCCCC4)nnc3s2)cc1OC	TDP1 cell noCPT inconclusive, DT40 TDP1 CPT 14.6µM
COc1cccc(NC(=O)c2ccc3snnc3c2)c1	TDP1 cell noCPT inconclusive
O=C(CCSCc1ccc(Cl)cc1)N1CCN(c2ccccc2F)CC1	TGFb SMAD3 inh inconclusive (no result: ATXN viability, ATXN2 expr inh)
COc1ccc(OC)c(C2=Nn3c(nnc3-c3cccc(OC(C)C)c3)SC2)c1	TDP1 cell noCPT 11.6µM, DT40 TDP1 CPT 13µM
CCOc1ccc2[nH]c(=O)c(CN(Cc3ccco3)C(=O)c3ccc(Br)cc3)cc2c1	TDP1 cell noCPT 3.26µM, DT40 TDP1 CPT inconclusive
O=C(c1ccccc1-c1ncc[nH]1)N1CCCC(Nc2ccc(F)cc2)C1 (centres undefined)	none
